Experimental data published in PubChem BioAssay (NCI).
Several values for one entry are separate records, joined by “and”; a condition that tells them apart may be missing. Equal entries are not always repeated. Compounds without any hit were thinned out: in the full panel of roughly 83,000, 20% have a hit.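 96-well plates, one dose, 48 hours. Percent growth reported; active if below 10.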 Activity calls are given as the source filed them.

Legend:
Experiment in all cases: NCI-60 one-dose screen, 48 h (100 = growth as untreated, 0 = no growth, -100 = all killed)
Conditions in all cases: 10 µM unless noted
NCI-H23 lung = tested on: NCI-H23 lung
NCI-H226 lung = tested on: NCI-H226 lung
NCI-H322M lung = tested on: NCI-H322M lung
HOP-62 NSCLC = tested on: HOP-62 NSCLC
NCI-H460 lung = tested on: NCI-H460 lung
HOP-92 NSCLC = tested on: HOP-92 NSCLC
NCI-H522 lung = tested on: NCI-H522 lung
A549/ATCC NSCLC = tested on: A549/ATCC NSCLC
786-0 renal = tested on: 786-0 renal
COLO 205 colon = tested on: COLO 205 colon

Row | Structure (SMILES) | growth (NCI-H23 lung) | growth (NCI-H226 lung) | growth (NCI-H322M lung) | growth (HOP-62 NSCLC) | growth (NCI-H460 lung) | growth (HOP-92 NSCLC) | growth (NCI-H522 lung) | growth (A549/ATCC NSCLC) | growth (786-0 renal) | growth (COLO 205 colon)
1 | O=C(Nc1ccc(Br)cc1)c1cc(Br)ccc1O | 0.675% (active) and -16.7% (active) | 18.2% (inactive) and -33.2% (active) | -15.9% (active) and 1.23% (active) | 20.2% (inactive) and -5.46% (active) | 2.62% (active) and 3.86% (active) | -23% (active) and -12% (active) | -13.8% (active) and 2.52% (active) | 14.8% (inactive) and 14.7% (inactive) | 0.723% (active) and 2.62% (active) | 92.9% (inactive) and -42.3% (active)
2 | O=C1c2ccccc2C(=O)c2c(NCCNCCO)ccc(NCCNCCO)c21 | -70.8% (active) and 25.8% (inactive) and 29.5% (inactive) | -56.8% (active) and -20.6% (active) and -27.1% (active) | 7.84% (active) and 19.3% (inactive) and -5.07% (active) | -20.4% (active) and 3.59% (active) and 9.04% (active) | 1.72% (active) and 5.39% (active) and 5.06% (active) | -7.34% (active) and -5.98% (active) | -86.2% (active) and -57.7% (active) and -56.1% (active) | 14.3% (inactive) and 1.64% (active) | 0.75% (active) and 23.8% (inactive) and 25.2% (inactive) | -51.3% (active) and 20.9% (inactive) and 30.2% (inactive)
3 | O=[N+]([O-])c1ccccc1/C=N\Nc1ccccc1 | 75.3% (inactive) and 88.1% (inactive) | 89.4% (inactive) and 97.8% (inactive) | 86.5% (inactive) and 78.3% (inactive) | 90% (inactive) and 90.6% (inactive) | 91.2% (inactive) and 97.4% (inactive) | 72.2% (inactive) | 68.2% (inactive) and 62.3% (inactive) | 81.4% (inactive) and 81.6% (inactive) | 86.6% (inactive) and 101% (inactive) | 94.4% (inactive) and 105% (inactive)
4 | CCN(CC)CCOc1ccc2c(c1)C(=O)c1cc(OCCN(CC)CC)ccc1-2 | 79.5% (inactive) and 71.2% (inactive) | 99.7% (inactive) and 73% (inactive) | 85.8% (inactive) and 60.6% (inactive) | 58.3% (inactive) and 38.2% (inactive) | 46.2% (inactive) and 12.9% (inactive) | 20% (inactive) | 99.6% (inactive) and 69.6% (inactive) | 55.8% (inactive) and 50.6% (inactive) | 63.3% (inactive) and -30.9% (active) | 11.3% (inactive) and -4.52% (active)
5 | CCOc1ccc2cc(-c3nn(CC4CCN(C)CC4)c4ncnc(N)c34)ccc2c1 | 74.2% (inactive) and 63.5% (inactive) | 83.6% (inactive) and 67.7% (inactive) | 92.7% (inactive) and 87.4% (inactive) | 83.8% (inactive) and 77.2% (inactive) | 96.1% (inactive) and 69.6% (inactive) | 69.1% (inactive) and 48.8% (inactive) | 87% (inactive) and 42.3% (inactive) | 78.3% (inactive) and 60.1% (inactive) | 80.1% (inactive) and 55.8% (inactive) | 89.7% (inactive) and 39.6% (inactive)
6 | CN(C)c1ccc(/C=C(\C#N)c2ccccc2)cc1 | 29.3% (inactive) and 36.4% (inactive) and 44.1% (inactive) | 92.4% (inactive) and 60.5% (inactive) and 73% (inactive) | 64% (inactive) and 57.1% (inactive) and 47.6% (inactive) | 48.3% (inactive) and 31.4% (inactive) and 36.6% (inactive) | 11.2% (inactive) and 20.8% (inactive) and 12.2% (inactive) | 53.9% (inactive) and 39.5% (inactive) and 14% (inactive) | -50% (active) and 2.73% (active) and 5.2% (active) | 24.3% (inactive) and 31.2% (inactive) and 24.9% (inactive) | 44.7% (inactive) and 42.3% (inactive) and 45.6% (inactive) | -2% (active) and -7.08% (active)
7 | O=C1CCN(Cc2ccccc2)C(=S)N1 | 117% (inactive) and 100% (inactive) | 110% (inactive) and 105% (inactive) | 92.1% (inactive) and 93% (inactive) | 101% (inactive) and 103% (inactive) | 113% (inactive) and 105% (inactive) | 70.4% (inactive) and 92.4% (inactive) | 114% (inactive) and 95.1% (inactive) | 107% (inactive) and 105% (inactive) | 108% (inactive) and 109% (inactive) | 111% (inactive) and 108% (inactive)
8 | Oc1ccc(/C=C/c2ccccc2)cc1 | 73.2% (inactive) and 76.4% (inactive) | 104% (inactive) and 103% (inactive) | 77.6% (inactive) and 83.4% (inactive) | 109% (inactive) and 87.9% (inactive) | 73.4% (inactive) and 61.5% (inactive) | 95.7% (inactive) | 72.1% (inactive) and 29.2% (inactive) | 76.1% (inactive) and 59.9% (inactive) | 32.8% (inactive) and 45.1% (inactive) | 104% (inactive) and 132% (inactive)
9 | Nc1ccccc1Nc1ccccc1 | 100% (inactive) and 96.2% (inactive) | 98.8% (inactive) and 86.8% (inactive) | 86.5% (inactive) and 93% (inactive) | 103% (inactive) and 91.6% (inactive) | 94.5% (inactive) and 104% (inactive) | 136% (inactive) | 54% (inactive) and -2.1% (active) | 79.2% (inactive) | 90.8% (inactive) and 82.8% (inactive) | 125% (inactive) and 104% (inactive)
